ELG1 genotoxic: genotoxicity induction in ELG1-luciferase HEK293T cells; hit rate 1.3% among 330,000; Potency, µM (titrated, usually from 46 µM), inactives show at the highest dose activity change, positive = activation, most hits filed as activators; HEK293T ELG1-luciferase reporter, luminescence, 16 h; also: % of control where 0% means no effect; nearly all actives have a fitted effect of over 60% in size
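Genotoxicity was scored as increased ELG1-luciferase reporter signal, measured by ONE-Glo luminescence (30 min, room temperature). Compound or vehicle exposure of the HEK293T reporter cells lasted 16 hr at 37°C.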
NPC1 promoter act: activators of NPC1 promoter | Huh7 NPC1 promoter luciferase reporter, 24 h | Potency, µM (highest dose often 9.22 µM), without a hit: at the highest dose activation, most hits filed as activators | hit rate 2.4% among 320,000; also: % of control where 0% means no effect; nearly all actives have a fitted effect of over 60% in size
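Luciferase expression driven by the NPC1 promoter was measured in stably transfected Huh7 cells after a 24 h compound incubation, using a luciferase reagent and a luminescence read.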
ELG1 DNA repair: blocks ELG1-dependent DNA repair in HEK293T cells. HEK293T ELG1-luciferase reporter, luminescence, 16 h; DNA damage induced by 5-fluorouridine. Potency, µM (highest dose often 46.1 µM), for inactives: top-dose activity change, negative = inhibition, hits mostly inhibitors. hit rate 2.3% among 330,000; also: % is scaled to controls: 0 for no effect and ±100 for the full control effect; nearly all actives have a fitted effect of over 55% in size
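Reporter activity after DNA damage by 5-fluorouridine is monitored. Compound-treated cells incubate 16 hr at 37 °C, then ONE-Glo is added for 30 min before luminescence reading.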
SMN2 splice up: enhancers of SMN2 splice variant expression. AID 1458. HEK293 SMN2-luciferase splicing reporter, luminescence, 30-36 h. Potency, µM (series often up to 46.1 µM), inactives show at the highest dose activity change, positive = activation, actives largely listed as activators. hit rate 2.8% among 210,000; also: % of control where 0% means no effect; nearly all actives have a fitted effect of over 55% in size
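HEK293 cells carry an SMN2 minigene-luciferase reporter in which exon 7 inclusion puts luciferase in frame. Cells were seeded at 2000 cells/well, attached for 10-12 hours, then exposed to compounds for 30-36 hours at 37C before ONE-Glo luminescence.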
Rab9 promoter act: activators of Rab9 promoter; Huh7 Rab9 promoter-luciferase reporter, luminescence, 24 h; Potency, µM (series often up to 9.22 µM), for inactives: top-dose activation, negative = inhibition, actives largely listed as activators; hit rate 2.8% among 320,000; AID 485297; also: % of control where 0% means no effect; nearly all actives have a fitted effect of over 60% in size
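Steps: seed 1500 Huh7 Rab9-luc cells per well, rest 2 h at 37 °C; add compound in DMSO; incubate 24 h; add luciferase reagent, 10 min ambient; read luminescence.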
FLuc modulator: firefly luciferase modulation, counter-screen for miR-21 project; hit rate 6.9% among 360,000; P08659; purified FLuc, Km substrates, luminescence inhibition; AID 588342; Potency, µM (top dose mostly 57.5 µM), for the others: at the top dose activity change, negative = inhibition, usual class: inhibitors;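 also: plate controls were vehicle for no effect and reference inhibitor for full effect; nearly all actives have a fitted effect of over 55% in size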
Target sequence (P08659 whole entry, looked up): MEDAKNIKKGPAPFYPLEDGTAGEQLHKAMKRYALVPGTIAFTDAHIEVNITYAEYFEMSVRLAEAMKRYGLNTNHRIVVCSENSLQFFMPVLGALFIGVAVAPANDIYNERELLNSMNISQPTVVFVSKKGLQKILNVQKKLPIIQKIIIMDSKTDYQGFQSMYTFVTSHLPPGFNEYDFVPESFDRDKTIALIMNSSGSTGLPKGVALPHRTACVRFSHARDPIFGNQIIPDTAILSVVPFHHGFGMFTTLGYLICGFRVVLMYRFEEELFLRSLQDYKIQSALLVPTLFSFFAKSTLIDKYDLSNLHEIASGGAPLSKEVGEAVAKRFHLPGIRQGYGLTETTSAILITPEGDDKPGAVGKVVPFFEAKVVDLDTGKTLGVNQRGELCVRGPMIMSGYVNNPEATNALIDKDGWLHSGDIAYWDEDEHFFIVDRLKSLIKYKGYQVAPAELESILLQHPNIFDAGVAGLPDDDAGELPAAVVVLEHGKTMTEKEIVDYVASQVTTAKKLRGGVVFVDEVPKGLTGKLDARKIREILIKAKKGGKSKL
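Purified P. pyralis luciferase, 10 nM final, with Km-level 10 uM D-luciferin and 10 uM ATP in 50 mM Tris acetate pH 7.5, 10 mM Mg acetate, 0.01% Tween-20, 0.05% BSA; 6-point qHTS titration about 60 µM downward; luminescence read.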
Active calls of the source: *; [ ] = dose if it differs, or a comment. Rows were chosen to be rich in hits. Some 9.2% of all compounds tested hit in one or more screens of this group. Calls follow the shape of the dose curve; as a rule, active = well fitted curve in the direction sought with a large enough effect; inconclusive = small, poorly fitted or top-dose-only effect, or another doubt; inactive = no such curve, though single readings can be large; an effect the other way counts as inactive or inconclusive. Potency is read from the fitted curve at half-maximal effect.

Screening CCCOC(=O)NC1CCS(=O)(=O)C1 (stereo not given) returned ELG1 genotoxic 3%, NPC1 promoter act 3%, ELG1 DNA repair 9%, SMN2 splice up 4%, Rab9 promoter act -7% and FLuc modulator 0%.
`COc1ccc(C(=O)N=c2sc3ccccc3n2C)cc1OC` gave ELG1 genotoxic inconclusive, NPC1 promoter act 2.5µM*, ELG1 DNA repair inconclusive, SMN2 splice up 18µM*, Rab9 promoter act 2.2µM* and FLuc modulator 11µM*.
Screening CCCCn1c(N)c(N(CC(C)C)C(=O)CSc2nnc(-c3ccc(Cl)cc3)o2)c(=O)[nH]c1=O returned ELG1 genotoxic 6%, NPC1 promoter act -1%, ELG1 DNA repair 24%, Rab9 promoter act -9% and FLuc modulator 7%.
Screening CN(C)S(=O)(=O)c1ccc(C(=O)NCCS(=O)(=O)N2CCN(c3ccccc3)CC2)cc1 returned FLuc modulator -2%.
For c1ccc(Oc2cc(-n3cccn3)ncn2)cc1 the results were ELG1 genotoxic 8.2µM*, NPC1 promoter act inconclusive, ELG1 DNA repair inconclusive, SMN2 splice up 22µM*, Rab9 promoter act 3.2µM* and FLuc modulator 12µM*.
For COc1ccc(NC(=O)c2ccc(CN3CCc4ccccc4C3)cc2)cc1OC the results were ELG1 genotoxic 3%, NPC1 promoter act -4%, ELG1 DNA repair inconclusive, Rab9 promoter act -3% and FLuc modulator inconclusive.
Screening Cc1cc(Cl)ccc1OCC(=O)N(Cc1ccc(N(C)C)cc1)CC1CCCO1 (stereo not given) returned SMN2 splice up 5% and FLuc modulator -18%.
`CNc1nc(Nc2ccc(Br)cc2)nc(N)c1[N+](=O)[O-]` gave ELG1 genotoxic inconclusive, NPC1 promoter act inconclusive, ELG1 DNA repair inconclusive, SMN2 splice up 11%, Rab9 promoter act 3.5µM* and FLuc modulator -4%.
COc1cccc(C(=O)/C=C/Nc2ccc(S(=O)(=O)Nc3ccc(C(C)=O)cc3)cc2)c1 was read as ELG1 genotoxic 11%, NPC1 promoter act -1%, ELG1 DNA repair 0%, Rab9 promoter act 0% and FLuc modulator inconclusive.
CNC(=S)N/N=C/c1cn(CCOc2ccc(OC)cc2)c2ccccc12 was read as ELG1 genotoxic 5%, NPC1 promoter act -1%, ELG1 DNA repair inconclusive, SMN2 splice up inconclusive, Rab9 promoter act -3% and FLuc modulator 21µM*.
`COc1ccc(NC(=O)c2ccc3c(=O)n4nc(Nc5cccc(Cl)c5C)sc4nc3c2)cc1` gave FLuc modulator -8%.
`COc1ccc(C(=O)N/N=C/c2ccc(SC)cc2)cc1` gave ELG1 genotoxic -2%, NPC1 promoter act 6%, ELG1 DNA repair 11%, SMN2 splice up 11%, Rab9 promoter act 3% and FLuc modulator 6.7µM*.
CCOC(=O)c1sc(NC(=O)c2ccc(S(=O)(=O)N3CCOCC3)cc2)nc1-c1ccccc1 was read as ELG1 genotoxic -8%, NPC1 promoter act -1%, ELG1 DNA repair 26µM*, SMN2 splice up -40%, Rab9 promoter act -1% and FLuc modulator 1%.
Screening COc1ccc(-c2[nH]ncc2/C=C(/C#N)C(=O)NC2CCCCCC2)cc1 returned ELG1 genotoxic -8%, NPC1 promoter act -11%, ELG1 DNA repair 18µM*, SMN2 splice up -14%, Rab9 promoter act -6% and FLuc modulator -1%.
For CCOC(=O)C(Cc1c[nH]c2ccccc12)NC(=O)c1ccco1 (stereo not given) the results were ELG1 genotoxic 20%, NPC1 promoter act 1%, ELG1 DNA repair 19%, SMN2 splice up -9%, Rab9 promoter act -10% and FLuc modulator 21µM*.
COc1ccc(Cl)cc1C(=O)Nc1ccc2c(c1)OCO2 was read as ELG1 genotoxic inconclusive, NPC1 promoter act inconclusive, ELG1 DNA repair inconclusive, SMN2 splice up 15%, Rab9 promoter act inconclusive and FLuc modulator 24µM*.
Screening COc1cc(C2CC(c3ccccc3)=NN2c2ccccc2)ccc1OCC(=O)O (stereo not given) returned ELG1 genotoxic 7%, NPC1 promoter act 0%, ELG1 DNA repair 7%, Rab9 promoter act 1% and FLuc modulator 15µM*.
Screening COc1ccc(/C=C2\SC(=S)N(CCCC(=O)N3CCN(C)CC3)C2=O)cc1 returned ELG1 genotoxic 1%, NPC1 promoter act -4%, ELG1 DNA repair 3%, Rab9 promoter act -11% and FLuc modulator 15µM*.
Screening COC(=O)Cc1ccc(NC(=S)N2CCN(C)CC2)cc1 returned ELG1 genotoxic 11%, NPC1 promoter act 10%, ELG1 DNA repair 0%, SMN2 splice up inconclusive, Rab9 promoter act 21% and FLuc modulator 5.4µM*.
`O=C(NCc1ccc(F)cc1)C1CCN(C(=O)c2ccc(-n3ccc4ccccc43)s2)CC1` gave FLuc modulator -14%.
Screening O=C(NCc1ccccc1)c1cccc(NC(=O)c2ccco2)c1 returned ELG1 genotoxic 3%, NPC1 promoter act 6%, ELG1 DNA repair -27%, SMN2 splice up -30%, Rab9 promoter act -5% and FLuc modulator -17%.
For CC(=O)Nc1c(-c2ccc3ccccc3c2)nc2ccccn12 the results were ELG1 genotoxic 21µM*, NPC1 promoter act inconclusive, ELG1 DNA repair inconclusive, Rab9 promoter act inconclusive and FLuc modulator 1.9µM*.
For CC(C)(C)c1ccc(C(=O)NC(=S)Nc2nc3c(s2)CCCC3)cc1 the results were ELG1 genotoxic inconclusive, NPC1 promoter act 28%, ELG1 DNA repair inconclusive, SMN2 splice up -52%, Rab9 promoter act inconclusive and FLuc modulator 5.4µM*.
`COc1ccc(-n2nc3cc(C)c(NC(=O)C(C)C)cc3n2)cc1` gave ELG1 genotoxic inconclusive, NPC1 promoter act 0.32µM*, ELG1 DNA repair inconclusive, SMN2 splice up 2.8µM*, Rab9 promoter act 0.32µM* and FLuc modulator 0.21µM*.
O=S(=O)(Nc1ccc(-c2ccc(N3CCCCC3)nn2)cc1)c1ccc(OC(F)(F)F)cc1 was read as FLuc modulator 21µM*.
`Cc1sc(NC(=O)C2C3CCC(O3)C2C(=O)O)nc1-c1ccc(CC(C)C)cc1` (stereo not given) gave ELG1 genotoxic inconclusive, NPC1 promoter act 7%, ELG1 DNA repair inconclusive, SMN2 splice up 20%, Rab9 promoter act 20% and FLuc modulator 15µM*.
Screening Cc1ccc(C(=O)Nc2ccc3c(c2)OCO3)cc1S(=O)(=O)N1CCCC1 returned ELG1 genotoxic -5%, NPC1 promoter act inconclusive, ELG1 DNA repair -1%, SMN2 splice up 24%, Rab9 promoter act inconclusive and FLuc modulator 12µM*.
Screening CCC(=O)N1N=C(c2ccc(C)o2)CC1c1ccc(N(C)C)cc1 (stereo not given) returned ELG1 genotoxic 12%, NPC1 promoter act 13%, ELG1 DNA repair 0%, SMN2 splice up 27%, Rab9 promoter act 20% and FLuc modulator inconclusive.
For Cc1ccc(NC(=O)NCCc2c(C)nn(C)c2C)c(Cl)c1 the results were FLuc modulator 0%.

Bioassay records deposited in PubChem by National Center for Advancing Translational Sciences (NCATS).
